# Results from PubChem BioAssay (NCI).
# This is part of a sample that, as a whole, favours compounds with a hit. Of some 83,000 tested, about 20% had one in any assay.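 How to read the values: 0–100, growth inhibition (40 = 60% inhibited); 0, no net growth; -100 to 0, cell death (-40 = 40% of starting cells died; -100 = all dead).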 Unmarked numbers belong to inactive results. Activity calls are given as the source filed them. The calls were made as follows: active = growth percent below 10; inactive = the rest.
# System: NCI/ADR-RES ovarian
# Test: NCI-60 one-dose screen, 48 h (100 = growth as untreated, 0 = no growth, -100 = all killed)
# Details: 10 µM unless noted
row,Compound,growth
1,CCOC(=O)c1c(NC(=O)c2ccc(C(C)C)cc2)sc2c(CN(C)C)c(O)ccc12,72.6%
2,CCOC(=O)c1cnc2ccccc2c1Cl,105%
3,CCN(CC)c1nc(SCc2ccccc2Cl)ncc1C,92.2%
4,O=C1Nc2ccc(I)cc2C1=O,97.2%
5,O=S(=O)(NCCNc1nccc(-c2c(-c3cccc(F)c3)nc3occn23)n1)c1ccc(Br)cc1,89.8%
6,CC(C)c1ccc(COCc2cc(CN3CCCC3)c(O)c3ncccc23)cc1,-51.2% (active)
7,COc1ccc2cc(C(=O)c3coc4ccc(O)cc34)ccc2c1,99.8%
8,O=C(CI)NC1Oc2ccccc2-c2oc(=O)c(-c3ccccc3)cc21 (stereo not given),36.7%
9,Cc1ccc(-n2c(=S)[nH]c3sc4c(c3c2=O)CCC(=O)C4)cc1,27.1%
10,C=CCn1c(SCC(=O)Nc2ccc(C(=O)/C=C/c3cc4cc(OC)ccc4nc3Cl)cc2)nnc1-c1ccc(Br)cc1,92.3%
11,COc1cccc(/C=C/C(=O)c2cc3c(N)c(C(=O)Nc4ccccc4)sc3nc2C)c1,-10.5% (active)
12,O=C1C(Cl)=C(Oc2ccccc2)C(=O)c2ccccc21,88.6%
13,CC(C)OC(=O)c1ccc2[nH]c(O)c(C(=Nc3ccc(N(C)C(=O)CN4CCN(C)CC4)cc3)c3ccccc3)c2c1,38.4%
14,N#CC1C=CN(CC(N)=O)c2ccc3cccnc3c21 (stereo not given),105%
15,S=C(Nc1ccc(-c2nc(N3CCOCC3)c3cccn3n2)cc1)Nc1cccnc1,26.3%
